In the library only some 7.9% were active in any assay of this set; here they are far more common.
HCMV inh: qHTS Assay for inhibitors of the human cytomegalovirus (HCMV); HFF cells, HCMV-luciferase reporter, 72 h; active compounds read low; AID 1259415, 2018; activity change, negative = inhibition, % at 57.5 µM; hit rate 4.5% among 410,000; in the data active means activity change below about -60%; inconclusive means no clear call, values can overlap the other calls; inactive means above about -39%
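Compounds were evaluated in HFFs infected with an HCMV luciferase reporter virus (MOI 1 PFU/cell). Luciferase in lysates collected 72 h post infection served as the replication measure.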
HCV inhibitor: qHTS Assay for Inhibitors of Hepatitis C Virus (HCV) | hit rate 3.4% among 340,000 | Potency, µM (highest dose often 41.8 µM), hits mostly inhibitors | Huh7.5.1 HCVcc-Cre infection, luciferase reporter, 44 h; active means well fitted inhibition curve with a large enough effect; inconclusive means small, poorly fitted or top-dose-only effect, or another doubt; inactive means no such curve, though single readings can be large or run the other way
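Seed cells (1,000/well) for 4 h; treat with compound and infect with HCVcc-Cre, moi about 0.5. Incubate 44 h, then detect luciferase activity.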
FMDV antiviral: High Throughput Screening for Foot and Mouth Disease Virus Antivirals | Potency, µM (titrated, usually from 57.9 µM), hits mostly inhibitors | FMDV antiviral cell-based qHTS | hit rate 1.2% among 410,000 | AID 1159524, 2015; calls by dose curve; tested in HEK293T cells; further: read-out not given here; nearly all actives have a fitted effect of over 45% in size
Marburg entry inh: qHTS for inhibitors of binding or entry into cells for Marburg Virus | Marburg virus pseudotyped entry inhibition, cell reporter | hit rate 1.8% among 300,000 | AID 540276, 2011 | Potency, µM (top dose mostly 37.8 µM), usual class: inhibitors; calls by dose curve; tested in HEK293 cells
Lassa entry inh: qHTS for Inhibitors of binding or entry into cells for Lassa Virus. Lassa virus pseudotype entry inhibition, cell reporter. hit rate 1.2% among 300,000. AID 540256, 2011. Potency, µM (series often up to 37.9 µM), actives largely listed as inhibitors; calls by dose curve; tested in HEK293 cells; further: nearly all actives have a fitted effect of over 50% in size
Numbers stand for hits; i = inactive; ? = inconclusive; nt = not tested or not shown; ! = not confirmed by another sample; [ ] = dose if it differs, or a comment.

SMILES | HCMV inh | HCV inhibitor | FMDV antiviral | Marburg entry inh | Lassa entry inh
Cc1cc2oc(=O)cc(CN3CCN(Cc4ccccc4)CC3)c2cc1O | i | 11µM | i | nt | nt
Nc1ccn(C2OC(CO)C(O)C2F)c(=O)n1 (stereo not drawn) | -82 | nt | i | nt | nt
CCOC1=CC(=O)N(CCN)C1 | i | nt | nt | nt | nt
COc1ccc(Cn2nnnc2C(C(C)C)N2CCN(c3ccccc3OC)CC2)cc1 (stereo not drawn) | i | ? | 25µM | ? | ?
Cc1ccc(-c2nnc(Nc3cccc(O)c3)c3ccccc23)cc1S(=O)(=O)N1CCCCC1 | -74.3 | nt | i | nt | ?
COc1cccc(OC)c1C1=NCC(=O)Nc2c1oc1ccc(Br)cc21 | -94.8 | ? | i | ? | ?
COc1ccc(OC)c(NC(=O)CN(c2ccccc2OC)S(=O)(=O)c2ccc(C)cc2)c1 | -100 | nt | i | i | ?
CCOC(=O)C1=C(C)NC2=C(C(=O)CCC2)C1c1ccsc1 (stereo not drawn) | nt | nt | nt | i | nt
O=C(O)CCn1ccc2cc(S(=O)(=O)N3CCCCC3)ccc21 | i | nt | i | ? | i
CCCCS(=O)(=O)C(=C1Nc2ccccc2N1)S(=O)(=O)CCCC | i | i | i | i | i
CC(=O)NC(c1ccc(N(C)C)cc1)c1cc(Cl)c2cccnc2c1O (stereo not drawn) | -100 | nt | i | nt | nt
O=C(Nc1ccc(F)cc1F)c1cc2nc(-c3ccco3)cc(C(F)(F)Cl)n2n1 | i | nt | i | nt | i
CC(=O)N1CCc2c(sc(NC(=O)C3COc4ccccc4O3)c2C(N)=O)C1 (stereo not drawn) | i | ? | i | i | i
Cc1nnc(SCC(=O)Nc2ccc(-c3nc4ccccc4s3)cc2)s1 | i | i | i | ? | 10µM
COC(=O)c1ccccc1S(=O)(=O)N1CCCC(c2nc3c(nnn3Cc3ccc(C)cc3)c(=O)[nH]2)C1 (stereo not drawn) | -77.5 | i | i | i | ?
O=C(O)Cn1cc(C(=O)C(F)(F)F)c2ccccc21 | i | i | i | ? | i
Cc1ccc(C(=O)c2coc3ccc(O)c(Cl)c23)cc1 | i | i | i | i | ?
FC(F)(F)c1cccc(NC(=S)Nc2cccc(NC(=S)Nc3cccc(C(F)(F)F)c3)n2)c1 | ? | 10µM | i | ? | ?
COc1nc(N)nc(NC(=O)c2cccs2)c1N=O | -78 | i | ? | i | i
O=C(NC(c1ccc(Cl)cc1)c1cc(Cl)c2cccnc2c1O)c1cccnc1 (stereo not drawn) | -101 | ? | ? | ? | ?
Cc1ccccc1OCCOCCN1CCCCCC1 | ? | i | i | 10µM | i
Cc1nc([N+](=O)[O-])c(Br)n1CC(=O)c1ccc2ccccc2c1 | i | 10µM | 22µM | 18µM | ?
CCOC(=O)c1ccccc1NC(=O)N1CCCN(S(=O)(=O)c2ccc3c(ccn3CC)c2)CC1 | i | nt | i | nt | ?
CCN1CCN(C(=O)C2=CC(c3ccc(OC)cc3)=NS(=O)(=O)N2C)CC1 | -64 | i | i | nt | nt
CC(=O)Nc1ccc(S(=O)(=O)N2CCN(c3cc4c(cc3[N+](=O)[O-])n(C)c(=O)n4C)CC2)cc1 | i | nt | ? | i | i
SMILES | HCMV inh | HCV inhibitor | FMDV antiviral | Marburg entry inh | Lassa entry inh
CCOC(=O)C1CCCN(C(=O)c2ccccc2NC(=O)c2nsc3ccccc23)C1 (stereo not drawn) | i | nt | i | nt | ?
CC1=C(C(=O)OC2CCCCCC2)C(c2cccc(Cl)c2)CC(=O)N1 (stereo not drawn) | ? | nt | i | ? | i
COc1ccc(NC(=O)CN(C)C(=O)C2CC(=O)N(Cc3ccc(C)cc3)C2)cc1 (stereo not drawn) | i | i | i | i | i
CC(C)(C)OC(=O)NCc1ccc(CNC(=O)c2nc[nH]c2C(=O)N2CCc3ccccc3C2)cc1 | i | ? | 39.8µM | nt | nt
C#CCCCO/N=C1\C[C@@H](O)[C@@H](O)[C@@H]2[C@@H]3C(=O)N(C[C@@H]4CCCO4)C(=O)[C@@H]3CC[C@@H]12 | nt | nt | nt | i | nt
O=P1(c2ccccc2)Nc2ccccc2N1c1ccccc1 (stereo not drawn) | -64.0 | i | i | i | i
CCN1CCc2c(sc(NC(=O)c3ccc(S(=O)(=O)N4CCOCC4)cc3)c2C(N)=O)C1 | i | i | i | nt | nt
COc1ccc(/C=C(/NC(=O)c2ccco2)C(=O)N2CCc3ccccc32)cc1OC | i | i | i | i | 7.94µM
Cc1cc(C)c2c(CC(=O)Nc3nnc(CC(C)C)s3)coc2c1 | i | nt | i | i | i
COc1cc2cc(C(=O)N3CCN(Cc4ccc5c(c4)OCO5)CC3)[nH]c2cc1OC | -92.0 | ? | i | nt | nt
COc1ccc(-n2nc3ccc(NC(=O)c4cc5ccccc5o4)cc3n2)cc1Cl | i | nt | i | nt | i
CN(C)c1cccc(C(=O)N(C)C2CCCN(Cc3ccccc3F)C2)c1 (stereo not drawn) | -70.9 | i | i | nt | nt
CCN(CC)CCNC(=O)c1ccc2c(c1NCCO)C(=O)c1ccccc1C2=O | -109 | 0.89µM | i | nt | nt
CC(C)c1c(C(=O)NCc2ccccn2)cnn1-c1nccc(-c2ccccc2F)n1 | nt | nt | i | nt | nt
O=C(CCn1c(=O)c2cccn2c2ccccc21)Nc1ccc(F)cc1 | i | ? | i | nt | ?
O=C(CCN1CCOCC1)c1ccc2c(c1)OCCO2 | i | 11µM | i | i | i
O=C(/C=C/c1ccco1)NCCc1ccc(F)cc1 | -78 | i | i | i | i
Cc1ccc(CN2CCOc3ccc(C(C)(O)COc4ccccc4)cc3C2)o1 (stereo not drawn) | nt | nt | i | nt | nt
O=C(NCc1ccccc1)C1=C[C@@H](c2csc3ccccc23)C[C@@H](OCCCCO)O1 | -97 | i[8.37 µM] | i | nt | nt
Cc1ccc(Cl)cc1NC(=O)Nc1cccc(OCc2cc(=O)n3ccccc3n2)c1 | -64.6 | nt | i | nt | ?
COc1cccc(C2C(C(=O)Nc3ccc(C)cc3C)=C(C)Nc3c(C(=O)Nc4cccc(C)c4)cnn32)c1OC (stereo not drawn) | i | nt | i | nt | i
CCOC(=O)c1ccc(NC(=S)N2CCC(O)CC2)cc1 | i | i | i | ? | i
CCOP(=O)(OCC)OCC | i | i | i | nt | nt
C[C@H]1CC[C@H]2C(=O)N(Cc3cccc([N+](=O)[O-])c3)C[C@H](O)CN2[C@H]1c1cccc(Br)c1 | nt | nt | nt | i | ?
O=C(c1nn2c(C(F)(F)F)cc(-c3cccs3)nc2c1Br)N1CCCc2ccccc21 | i | ? | i | i | i
SMILES | HCMV inh | HCV inhibitor | FMDV antiviral | Marburg entry inh | Lassa entry inh
O=S(=O)(c1ccccc1)c1nnn2c1nc(NC1CCCCC1)c1sccc12 | i | nt | i | nt | i
CCOc1cc(Cl)c(S(=O)(=O)n2cc(C)nc2CC)cc1Cl | ? | nt | ? | i | ?
Cc1cccc(CCNC(=O)c2cc3c(s2)-c2c(C)cccc2OC3)c1 | i | nt | ? | i | nt
Cc1nc(-c2cccc(NC(=O)c3cccs3)c2)cs1 | i | ? | i | i | i
O=C(NCc1ccccc1)C1=C[C@H](C2CCCCC2)C[C@H](OCc2ccc(CO)cc2)O1 | -84 | i | i | nt | nt
COc1cc(OC)c2c(-c3cccc(-c4cccc(C)c4)c3)cc(=O)oc2c1 | i | 4.47µM | ? | nt | nt
O=C(c1ccc(F)cc1F)C1CCN(c2ccc([N+](=O)[O-])cn2)CC1 | -77 | 4.5µM | ? | ? | i
CC(C)CC1C(=O)N(Cc2cn(Cc3ccco3)nn2)CCS(=O)(=O)N1Cc1ccc(-c2cccc(N(C)C)c2)cc1 (stereo not drawn) | -101 | nt | i | nt | nt

Screening results deposited in PubChem BioAssay by National Center for Advancing Translational Sciences (NCATS).
